Screens as filed in PubChem BioAssay.
E-sel TNF inh: blocks E-selectin expression induced by TNF alpha. HUVEC TNFa-induced E-selectin immunofluorescence, high content. inhibition, % at 2 µM. 0.71% of 120,000 active;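 active = inhibition above the batch mean plus 3 SD, and confirmed as a hit on visual image review, cut at about 43% in these data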;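 note: 0% = TNF-stimulated DMSO wells and 100% = unstimulated control wells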
CYP2C19 act: activators of human cytochrome P450 2C19; P33261; recombinant CYP2C19, luciferin-H EGE luminescence; hits give high values; 0 = fully inhibited enzyme, 1 = untreated enzyme; activation factor at 5 µM; 96,000 tested, under 10 active; AID 1025;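 active = activation factor of at least 2 at 5 µM in the primary screen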;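 note: 0 = wells with 2.5 mM tranylcypromine and 1 = vehicle-only wells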
CYP2C19 inhib: inhibitors of human CYP2C19. inhibition, % at 5 µM. CYP2C19 Supersomes, luciferin-H EGE luminescence, 30 min. 21% of 96,000 active;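 active = CYP2C19 inhibition above a set limit at 5 µM in the primary screen, cut at about 50% in these data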;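 note: plate controls were negative control wells for no effect and 2.5 mM tranylcypromine positive control for full effect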
F-actin modifier: cytoskeleton assembly modification. AID 836. 0.18% of 91,000 active. inhibition, % at 2 µM. HUVEC TNFa F-actin phalloidin imaging, high content;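 active = inhibition above the batch mean plus 3 SD and confirmed as a hit by visual image inspection, cut at about 30% in these data, passing the limit was not always enough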
CYP2C9 inhib: human CYP2C9 inhibition; P11712; CYP2C9 Supersomes, luciferin-H conversion, luminescence; inhibition, % at 5 µM; 20% of 96,000 active; AID 777;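 active = blocking of liver enzyme CYP2C9 beyond about 50% at 5 µM, limit read from the data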
Target sequence (P11712 whole entry, looked up): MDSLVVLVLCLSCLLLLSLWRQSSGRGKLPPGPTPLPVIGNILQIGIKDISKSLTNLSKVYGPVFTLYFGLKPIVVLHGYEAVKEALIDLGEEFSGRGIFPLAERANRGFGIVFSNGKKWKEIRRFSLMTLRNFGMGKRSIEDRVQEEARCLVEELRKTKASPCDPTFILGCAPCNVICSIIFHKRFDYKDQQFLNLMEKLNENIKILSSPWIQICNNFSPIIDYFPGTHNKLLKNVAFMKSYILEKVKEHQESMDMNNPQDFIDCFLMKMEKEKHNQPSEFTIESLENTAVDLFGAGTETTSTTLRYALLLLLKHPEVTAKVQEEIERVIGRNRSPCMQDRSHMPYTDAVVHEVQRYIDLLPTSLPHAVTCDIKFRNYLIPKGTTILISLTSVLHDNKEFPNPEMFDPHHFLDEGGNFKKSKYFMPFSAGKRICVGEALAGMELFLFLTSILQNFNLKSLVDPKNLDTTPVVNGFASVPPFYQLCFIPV
CYP2C9 activ: activators of human CYP2C9; P11712; recombinant CYP2C9, luciferin-H conversion, luminescence; hits give high values; factor 1 = untreated enzyme, 0 = blocked; activation factor at 5 µM; 1.4% of 96,000 active;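 active = activation factor of 2 or more for CYP2C9 at a 5 µM dose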;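 note: 0 = sulfaphenazole-blocked wells and 1 = vehicle-only wells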
Active calls of the source: *; . = not tested or not shown. Most compounds without a hit are left out; they make up all but 22% or so of the library.

SMILES	E-sel TNF inh	CYP2C19 act	CYP2C19 inhib	F-actin modifier	CYP2C9 inhib	CYP2C9 activ
CCn1c(SCC(=O)NCCOC)nc2sc3c(c2c1=O)CCCC3	21.7	0.5	49.4	8.5	79.7*	0.2
COc1ccccc1Nc1nc(-c2sc(NC(=O)c3ccccc3)nc2C)cs1	-12.1	1	0.7	8.3	32.1	0.7
Cc1nonc1NC(=O)CSc1nnc(-c2ccoc2C)n1C	-11.4	0.9	7.3	-10.0	-10.1	1.1
Cc1ccc(C(C(=O)NC2CCCCC2)N2CCN(C(=O)c3ccco3)CC2)cc1 (configuration not stated)	5.4	0.5	47.0	-14.3	27.0	0.7
CCOc1cc(C(=O)O)cc(Cl)c1OC	-5.9	.	.	-2.5	.	.
CC(=O)c1cccc(NC(=O)C23CC4CC(C2)CC(n2cncn2)(C4)C3)c1	13.8	.	.	.	.	.
c1ccc(-c2noc(CSc3nnc(Cc4cccs4)n3-c3ccccc3)n2)cc1	5.8	.	.	7.6	.	.
O=c1oc2c(CN3CCCCC3)c(O)ccc2cc1-c1nc2ccccc2[nH]1	.	0.5	54.0*	.	52.5*	0.5
COc1ccccc1C1C(C(=O)c2cc3ccccc3o2)=C(O)C(=O)N1CCN1CCOCC1 (configuration not stated)	.	1.2	-15.5	-4.5	-20.2	1.2
COc1cccc(Oc2cn[nH]c2-c2ccc(O)cc2O)c1	28.2	0	98.2*	-16.8	96.6*	0
Cc1ccc(NS(=O)(=O)c2cc(C(=O)N3CCOCC3)ccc2C)cc1	-12.4	1	-1.8	8.6	3.9	1
Cc1ccc(C(=O)C2=C(O)C(=O)N(c3ncccn3)C2c2ccc(Cl)cc2)o1 (configuration not stated)	5.9	.	.	13.2	.	.
O=C(O)/C=C/C(=O)NNC(=O)c1cc(-c2ccccc2)n[nH]1	27.1	.	.	.	.	.
COc1ccc(CCNC(=O)CSc2ccc(-c3ccco3)nn2)cc1OC	-5.2	.	.	.	.	.
Cn1c(SCC(=O)Nc2ccccc2-c2ccccc2)nnc1-c1ccco1	.	0.4	59.6*	-24.6	45.1	0.5
O=S(=O)(Nc1ccc(S(=O)(=O)N2CCCCCC2)cc1)c1cccs1	12.5	1.2	-18.4	-12.6	90.6*	0.1
COc1ccccc1-n1c(CNc2ccc(F)cc2)nnc1SCC(=O)Nc1cc(C)on1	13.7	.	.	1.1	.	.
CCS(=O)(=O)N1CCC(NC(C)=O)(c2ccccc2)CC1	-19.3	1.1	-9.5	-21.9	-12.0	1.1
Cc1cc(C)n(S(=O)(=O)c2ccc(Cl)c(Cl)c2Cl)n1	-0.4	0.3	68.6*	-5.5	-73.0	1.7
CCC(CC)C1C(C#N)=C(N)Oc2n[nH]c(C)c21 (configuration not stated)	7.7	0.2	82.2*	4.0	57.1*	0.4
CCN(CC)S(=O)(=O)c1cc(C(=O)NC2CCCCC2)ccc1C	-10.9	0.6	42.8	.	64.9*	0.4
CC(=O)NN1C(=O)/C(=C\c2ccccc2)SC1=S	-35.5	0.6	42.4	-12.8	14.1	0.9
CC(C)(C)c1cc(C(=O)Nc2ccccc2)ccn1	-22.2	.	.	0.5	.	.
Cc1cc(C)n(-c2nnc(C)n2/N=C/c2ccccc2OCc2ccccc2Cl)n1	3.9	0.4	56.0*	-3.5	51.8*	0.5
CCNC(=O)CSc1nc2ccccc2c(=O)n1-c1cc(OC)ccc1OC	-9.4	0.5	49.4	5.1	72.8*	0.3
SMILES	E-sel TNF inh	CYP2C19 act	CYP2C19 inhib	F-actin modifier	CYP2C9 inhib	CYP2C9 activ
COc1cccc(NS(=O)(=O)c2ccc(NC(C)=O)cc2)c1	-34.3	0.4	60.2*	7.7	22.1	0.8
Cc1ccc2[nH]c(=O)c(CN(Cc3cccnc3)C(=O)c3ccncc3)cc2c1	.	0.1	90.7*	-4.6	80.0*	0.2
CCN(c1ccc(NC(=O)CSc2nnc3nc(C)cc(C)n23)cc1)C(C)C	2.6	0.9	10.0	26.3	11.1	0.9
Cc1cc2nc(C)n(CCCNC(=O)Nc3ccc(F)cc3)c2cc1C	6.1	0.7	29.8	-4.3	60.1*	0.4
O=C(CN1C(=O)CCC1=O)Nc1nc(-c2cccs2)cs1	-4.4	0.9	7.0	.	4.9	1
O=C(COc1ccc2ccccc2c1Br)Nn1cnnc1	-9.7	0	98.5*	-0.6	84.6*	0.2
CC(=O)Nc1ccc(C(=O)CSc2nc3ccccc3n2CC(=O)N2CCCC2)cc1	-33.9	0.8	24.0	.	42.3	0.6
N#Cc1cc2c(nc1SCc1cccnc1)CCCC2	-21.5	0.2	77.6*	.	60.1*	0.4
O=S(=O)(c1ccccc1)N1CCN(c2nnnn2-c2ccccc2)CC1	6.5	0.5	50.8*	16.8	21.2	0.8
N#Cc1nc(-c2ccco2)oc1NCc1ccc(F)cc1	.	0.7	31.4	-18.5	81.6*	0.2
Cn1cccc1C(=O)C(=O)Nc1ccc(Cl)cc1	37.7	0.7	32.4	15.1	-5.8	1.1
CC(=O)Nc1ccc(S(=O)(=O)Nc2nnc(C(C)C)s2)cc1	-2.5	1.3	-25.5	.	60.4*	0.4
CCCCOC(=O)CSc1nc(N)c(C#N)c(-c2ccc(OCC)cc2)c1C#N	22.0	0.8	16.9	20.0	22.8	0.8
Nc1nc(-c2cccc(Br)c2)cs1	.	0.4	63.6*	-3.5	-0.3	1
O=C(COc1ccccc1)N1CCN(c2ccc([N+](=O)[O-])c(N3CCCCC3)c2)CC1	-20.7	0.4	64.2*	-13.5	78.7*	0.2
CS(=O)(=O)N(Cc1ccc(C(=O)NCCSCc2ccco2)cc1)c1ccccc1	8.9	0.4	55.2*	7.5	84.9*	0.2
O=C(CN1CCCC1)NC(=O)NC1CCCC1	18.9	.	.	.	.	.
CC1CCc2c(sc3ncnc(N4CCN(S(=O)(=O)c5cccc6nonc56)CC4)c23)C1 (configuration not stated)	-5.4	.	.	-0.4	.	.
CCOC(=O)c1cccc(NC(=O)CSc2nnnn2CC)c1	8.2	0.4	55.3*	5.4	83.4*	0.2
O=C1CSC(c2cn(-c3ccccc3)nc2-c2cc3ccccc3oc2=O)N1Cc1ccco1 (configuration not stated)	.	0.4	55.0*	11.6	76.4*	0.2
COCCn1c(N2CCN(c3ccc(OC)cc3)CC2)nc2c1c(=O)n(C)c(=O)n2C	.	1.1	-5.7	7.3	59.2*	0.4
O=C(O)CCN1C(=O)c2ccncc2C1=O	-10.9	0.9	9.4	28.0	6.9	0.9
CC1(C)Cc2nc3nc(SCC(=O)NCc4ccccc4)n(-c4ccccc4)c(=O)c3cc2CO1	52.1	0.8	18.5	14.2	16.7	0.8
O=C(O)c1ccccc1OCCOCCOc1ccccc1C(=O)O	-16.7	1.1	-12.2	8.2	-4.5	1
C/C(Cn1nc([N+](=O)[O-])cc1C)=N\NC(=O)c1ccc(O)cc1O	-14.2	0.9	5.2	2.5	13.6	0.9
Cc1nnc(SCC(=O)c2cc(C)n(-c3ccc4c(c3)OCO4)c2C)s1	.	0	97.2*	-9.2	82.7*	0.2
O=C(NCc1ccco1)c1ccc(Br)s1	.	0.3	69.7*	.	37.3	0.6
Cc1sc2c(c1C)C(=O)NC(c1cccc(O)c1)N2 (configuration not stated)	-1.6	1	-1.7	31.0	6.4	0.9
Cc1[nH]nc2c1C(c1ccc(F)cc1)C(C#N)=C(N)O2 (configuration not stated)	.	0.5	47.8	-14.4	32.9	0.7
Cc1ccccc1CS(=O)(=O)Cc1ccc(C(=O)NCc2ccccn2)o1	.	0.9	10.2	-19.1	9.6	0.9
